Records with an inconclusive call do not appear. The source made the active and inactive calls. Rule for the calls: active = hit-call score of the fitted dose curve at least 0.9, where 1 is the maximum; inconclusive = response in the unintended direction; inactive = score below 0.9.
Tests used:
[1] = target: human Phosphoinositide 3-kinase alpha (PI3Ka), PIK3CA (gene 5290) (UniProt P42336); assay: NVS_ENZ_hPI3Ka: NovaScreen (NVS) Enzymatic Assay for human Phosphoinositide 3-kinase alpha (PI3Ka) (AID 2283196)
human Phosphoinositide 3-kinase alpha (PI3Ka), PIK3CA (gene 5290), sequence (P42336 whole entry, looked up): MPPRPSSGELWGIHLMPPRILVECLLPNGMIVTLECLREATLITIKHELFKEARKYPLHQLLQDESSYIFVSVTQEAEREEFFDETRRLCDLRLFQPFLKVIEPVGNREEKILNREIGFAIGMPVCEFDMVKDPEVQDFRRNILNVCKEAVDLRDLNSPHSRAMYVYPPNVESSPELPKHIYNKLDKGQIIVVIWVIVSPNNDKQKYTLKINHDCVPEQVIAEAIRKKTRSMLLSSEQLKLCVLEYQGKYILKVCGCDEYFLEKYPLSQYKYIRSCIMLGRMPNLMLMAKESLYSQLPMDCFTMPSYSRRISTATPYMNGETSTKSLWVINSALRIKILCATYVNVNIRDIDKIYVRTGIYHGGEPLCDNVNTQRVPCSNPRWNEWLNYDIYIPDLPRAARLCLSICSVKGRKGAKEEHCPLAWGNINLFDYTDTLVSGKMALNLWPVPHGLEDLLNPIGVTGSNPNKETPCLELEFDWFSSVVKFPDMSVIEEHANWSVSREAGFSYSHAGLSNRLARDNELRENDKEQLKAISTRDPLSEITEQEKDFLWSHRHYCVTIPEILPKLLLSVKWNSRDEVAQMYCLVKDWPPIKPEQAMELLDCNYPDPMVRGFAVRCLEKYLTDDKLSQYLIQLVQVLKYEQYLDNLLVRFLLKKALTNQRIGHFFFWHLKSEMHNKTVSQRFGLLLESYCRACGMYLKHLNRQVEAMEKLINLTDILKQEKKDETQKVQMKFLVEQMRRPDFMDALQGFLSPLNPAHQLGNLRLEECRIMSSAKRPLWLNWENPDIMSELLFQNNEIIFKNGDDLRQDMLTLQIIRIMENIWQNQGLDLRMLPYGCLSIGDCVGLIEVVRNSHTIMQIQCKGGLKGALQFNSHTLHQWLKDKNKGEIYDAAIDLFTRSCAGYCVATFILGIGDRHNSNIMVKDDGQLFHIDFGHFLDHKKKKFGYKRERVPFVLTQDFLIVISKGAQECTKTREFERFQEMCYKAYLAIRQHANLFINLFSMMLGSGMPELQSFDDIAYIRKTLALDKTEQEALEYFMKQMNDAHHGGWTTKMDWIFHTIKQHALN
Outline: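 Fluorescence/mobility-shift readout of substrate conversion by recombinant enzyme, 1 h post-dosing. Primary screen in duplicate at 25 uM; actives (e.g. ≥30% inhibition) retested in singleton concentration-response, top concentration 50 uM.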

[2] = target: Tyrosine-protein phosphatase non-receptor type 11 (Homo sapiens) (UniProt Q06124); assay: NVS_ENZ_hPTPN11: NovaScreen (NVS) Enzymatic Assay for human Protein Tyrosine Phosphatase Non-receptor Type 11 (PTPN11) (AID 2283202)
Tyrosine-protein phosphatase non-receptor type 11 (Homo sapiens), sequence (Q06124 whole entry, looked up): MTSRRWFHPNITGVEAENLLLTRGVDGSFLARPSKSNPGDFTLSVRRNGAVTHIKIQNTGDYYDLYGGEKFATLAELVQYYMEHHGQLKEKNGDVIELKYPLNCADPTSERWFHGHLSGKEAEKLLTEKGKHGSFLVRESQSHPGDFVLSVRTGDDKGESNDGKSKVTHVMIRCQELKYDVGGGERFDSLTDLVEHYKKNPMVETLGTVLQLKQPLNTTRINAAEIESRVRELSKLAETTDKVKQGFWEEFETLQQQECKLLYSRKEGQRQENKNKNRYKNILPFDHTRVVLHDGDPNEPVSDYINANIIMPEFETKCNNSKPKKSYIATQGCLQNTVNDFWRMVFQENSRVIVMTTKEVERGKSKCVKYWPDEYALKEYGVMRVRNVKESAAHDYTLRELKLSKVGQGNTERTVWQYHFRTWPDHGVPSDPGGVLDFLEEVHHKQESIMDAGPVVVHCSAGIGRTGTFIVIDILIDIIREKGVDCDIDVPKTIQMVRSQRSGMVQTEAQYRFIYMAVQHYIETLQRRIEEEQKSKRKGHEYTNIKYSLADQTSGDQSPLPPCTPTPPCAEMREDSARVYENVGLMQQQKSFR
Outline: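 Recombinant human PTPN11 activity on a fluorescent substrate, with substrate/product separated by electrophoretic mobility shift; read 0.5 h after dosing, loss of signal vs DMSO. Duplicate 25 uM screen, then concentration-response up to 50 uM.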

[3] = target: Tyrosine-protein phosphatase non-receptor type 12 (Homo sapiens) (UniProt Q05209); assay: NVS_ENZ_hPTPN12: NovaScreen (NVS) Enzymatic Assay for human Protein Tyrosine Phosphatase Non-receptor Type 12 (PTPN12) (AID 2283204)
Tyrosine-protein phosphatase non-receptor type 12 (Homo sapiens), sequence (Q05209 whole entry, looked up): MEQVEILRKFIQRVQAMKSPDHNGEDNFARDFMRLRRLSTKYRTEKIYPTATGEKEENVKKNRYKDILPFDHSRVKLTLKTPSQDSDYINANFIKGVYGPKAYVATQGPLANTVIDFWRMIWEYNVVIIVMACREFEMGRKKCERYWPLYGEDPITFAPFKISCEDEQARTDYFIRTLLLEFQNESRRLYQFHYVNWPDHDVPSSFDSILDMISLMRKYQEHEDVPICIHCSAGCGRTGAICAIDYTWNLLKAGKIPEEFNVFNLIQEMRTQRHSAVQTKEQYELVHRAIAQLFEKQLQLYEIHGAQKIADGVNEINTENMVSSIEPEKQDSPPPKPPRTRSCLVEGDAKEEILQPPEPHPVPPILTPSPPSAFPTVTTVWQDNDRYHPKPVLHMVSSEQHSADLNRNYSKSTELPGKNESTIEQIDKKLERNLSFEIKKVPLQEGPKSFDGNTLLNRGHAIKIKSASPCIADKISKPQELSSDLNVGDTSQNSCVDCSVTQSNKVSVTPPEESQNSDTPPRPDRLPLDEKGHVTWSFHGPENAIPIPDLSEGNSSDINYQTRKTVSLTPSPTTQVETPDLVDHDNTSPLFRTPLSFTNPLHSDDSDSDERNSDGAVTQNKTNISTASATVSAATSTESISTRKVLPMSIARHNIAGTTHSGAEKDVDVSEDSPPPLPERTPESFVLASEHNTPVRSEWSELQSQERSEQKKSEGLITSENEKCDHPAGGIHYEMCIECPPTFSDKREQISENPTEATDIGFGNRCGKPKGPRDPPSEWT
Outline: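 Single-concentration duplicates (25 uM) preceded singleton concentration-response up to 50 uM for chemicals passing threshold. Cell-free recombinant PTPN12 activity was read 1.33 h after dosing via fluorescence after mobility-shift separation; loss of signal versus DMSO.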

[4] = target: human Vascular Endothelial Growth Factor Receptor 3 (VEGFR3), FLT4 (gene 2324) (UniProt P35916); assay: NVS_ENZ_hVEGFR3: NovaScreen (NVS) Enzymatic Assay for human Vascular Endothelial Growth Factor Receptor 3 (VEGFR3) (AID 2283229)
Outline: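 Cell-free recombinant VEGFR3 kinase reaction with fluorescent substrate, read 1 h after dosing by electrophoretic mobility shift separation of substrate and product. Single-concentration duplicate screen at 25 uM, then concentration-response up to 50 uM; loss of activity versus DMSO.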

[5] = target: human Vascular Endothelial Growth Factor Receptor 2 (VEGFR2), KDR (gene 3791) (UniProt P35968); assay: NVS_ENZ_hVEGFR2: NovaScreen (NVS) Enzymatic Assay for human Vascular Endothelial Growth Factor Receptor 2 (VEGFR2) (AID 2283230)
human Vascular Endothelial Growth Factor Receptor 2 (VEGFR2), KDR (gene 3791), sequence (P35968 whole entry, looked up): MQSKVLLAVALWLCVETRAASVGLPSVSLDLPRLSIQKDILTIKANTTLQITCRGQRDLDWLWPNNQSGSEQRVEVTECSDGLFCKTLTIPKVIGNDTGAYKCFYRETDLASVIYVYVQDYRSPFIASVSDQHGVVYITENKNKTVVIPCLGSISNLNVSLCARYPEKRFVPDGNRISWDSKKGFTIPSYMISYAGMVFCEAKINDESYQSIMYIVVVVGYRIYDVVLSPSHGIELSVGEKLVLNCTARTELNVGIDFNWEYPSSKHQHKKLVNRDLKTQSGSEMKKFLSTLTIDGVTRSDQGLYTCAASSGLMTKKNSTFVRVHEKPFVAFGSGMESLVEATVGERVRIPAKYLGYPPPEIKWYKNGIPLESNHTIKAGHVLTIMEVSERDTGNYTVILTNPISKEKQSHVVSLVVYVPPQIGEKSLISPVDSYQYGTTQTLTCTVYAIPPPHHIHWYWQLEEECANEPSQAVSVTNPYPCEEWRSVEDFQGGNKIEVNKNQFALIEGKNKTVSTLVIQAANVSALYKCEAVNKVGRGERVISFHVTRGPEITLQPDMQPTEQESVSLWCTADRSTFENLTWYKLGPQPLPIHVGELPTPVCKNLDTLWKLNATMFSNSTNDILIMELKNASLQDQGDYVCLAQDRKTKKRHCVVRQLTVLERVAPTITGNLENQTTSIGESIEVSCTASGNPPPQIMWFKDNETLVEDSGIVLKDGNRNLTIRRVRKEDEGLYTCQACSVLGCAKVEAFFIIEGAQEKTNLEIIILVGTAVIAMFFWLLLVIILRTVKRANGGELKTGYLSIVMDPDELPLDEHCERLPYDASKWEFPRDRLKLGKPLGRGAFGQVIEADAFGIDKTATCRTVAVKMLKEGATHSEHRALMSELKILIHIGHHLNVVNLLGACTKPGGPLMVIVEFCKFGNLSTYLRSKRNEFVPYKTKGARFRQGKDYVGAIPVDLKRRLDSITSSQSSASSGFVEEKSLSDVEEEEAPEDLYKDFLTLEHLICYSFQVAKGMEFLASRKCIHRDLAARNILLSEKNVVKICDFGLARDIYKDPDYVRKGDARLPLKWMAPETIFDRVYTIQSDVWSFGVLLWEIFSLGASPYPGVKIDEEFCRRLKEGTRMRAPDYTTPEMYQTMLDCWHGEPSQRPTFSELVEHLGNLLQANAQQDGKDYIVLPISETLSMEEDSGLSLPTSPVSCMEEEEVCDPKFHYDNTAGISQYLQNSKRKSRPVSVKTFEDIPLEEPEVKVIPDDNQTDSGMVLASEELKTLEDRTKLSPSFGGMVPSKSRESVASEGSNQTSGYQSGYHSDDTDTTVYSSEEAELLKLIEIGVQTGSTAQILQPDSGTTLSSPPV
Outline: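 Cell-free recombinant VEGFR2 kinase, fluorescent substrate with electrophoretic mobility-shift separation; read 1 h after dosing. Screened at 25 uM in duplicate, hits to concentration-response up to 50 uM; loss-of-signal versus DMSO.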

[6] = target: sheep Cyclooxygenase-2 (Cox2), PTGS2 (gene 443460) (UniProt P79208); assay: NVS_ENZ_oCOX2: NovaScreen (NVS) Enzymatic Assay for sheep Cyclooxygenase-2 (Cox2) (AID 2283231)
sheep Cyclooxygenase-2 (Cox2), PTGS2 (gene 443460), sequence (P79208 whole entry, looked up): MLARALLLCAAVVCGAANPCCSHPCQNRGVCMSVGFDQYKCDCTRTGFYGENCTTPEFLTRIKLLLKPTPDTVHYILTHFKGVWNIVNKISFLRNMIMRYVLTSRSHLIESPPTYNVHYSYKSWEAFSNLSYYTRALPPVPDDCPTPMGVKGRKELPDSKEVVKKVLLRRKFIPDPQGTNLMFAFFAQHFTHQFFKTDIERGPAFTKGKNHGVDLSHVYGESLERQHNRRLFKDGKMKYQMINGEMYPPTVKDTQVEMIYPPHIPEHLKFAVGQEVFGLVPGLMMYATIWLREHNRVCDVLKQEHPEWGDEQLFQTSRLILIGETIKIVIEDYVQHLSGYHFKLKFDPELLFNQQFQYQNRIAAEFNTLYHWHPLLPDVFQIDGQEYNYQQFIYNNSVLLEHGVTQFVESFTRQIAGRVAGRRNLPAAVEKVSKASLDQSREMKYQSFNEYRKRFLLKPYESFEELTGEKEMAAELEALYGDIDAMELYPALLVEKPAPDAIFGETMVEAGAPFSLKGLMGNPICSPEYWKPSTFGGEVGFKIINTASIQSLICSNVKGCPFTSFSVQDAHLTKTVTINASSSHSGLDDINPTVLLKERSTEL
Outline: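 Colorimetric absorbance read-out of COX activity, taken 0.66 hour post-dosing, using native protein from sheep placenta. Single-concentration duplicate screen (25 uM), then singleton concentration-response up to 50 uM for actives.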

[7] = target: sheep Cyclooxygenase-1 (Cox1), PTGS1 (gene 443551) (UniProt P05979); assay: NVS_ENZ_oCOX1: NovaScreen (NVS) Enzymatic Assay for sheep Cyclooxygenase-1 (Cox1) (AID 2283239);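 note: actives reduce cyclooxygenase activity so potencies are for inhibitors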
sheep Cyclooxygenase-1 (Cox1), PTGS1 (gene 443551), sequence (P05979 whole entry, looked up): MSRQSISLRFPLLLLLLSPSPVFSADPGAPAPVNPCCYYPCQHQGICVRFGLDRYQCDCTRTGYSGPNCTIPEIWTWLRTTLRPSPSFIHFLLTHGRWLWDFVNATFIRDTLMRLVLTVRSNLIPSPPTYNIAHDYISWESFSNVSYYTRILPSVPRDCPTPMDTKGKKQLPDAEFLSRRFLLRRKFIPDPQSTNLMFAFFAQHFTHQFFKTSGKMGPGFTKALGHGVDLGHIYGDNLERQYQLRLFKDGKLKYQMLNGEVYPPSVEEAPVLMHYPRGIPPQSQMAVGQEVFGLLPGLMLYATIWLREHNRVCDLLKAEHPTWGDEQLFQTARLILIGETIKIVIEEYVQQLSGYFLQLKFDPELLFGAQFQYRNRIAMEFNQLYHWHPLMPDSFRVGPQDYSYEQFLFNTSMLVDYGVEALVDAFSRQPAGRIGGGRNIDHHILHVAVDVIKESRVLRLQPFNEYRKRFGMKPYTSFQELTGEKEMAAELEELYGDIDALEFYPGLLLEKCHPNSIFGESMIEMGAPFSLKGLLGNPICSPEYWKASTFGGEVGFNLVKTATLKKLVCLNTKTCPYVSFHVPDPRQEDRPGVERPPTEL
Outline: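 Native ovine seminal vesicle protein serves as enzyme source in this biochemical assay. Colorimetric signal is recorded 0.66 h after chemical addition, and decreases versus the DMSO control define activity.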

O=C1c2c(O)ccc(Nc3ccc(CCO)cc3)c2C(=O)c2c([N+](=O)[O-])ccc(O)c21
AC50 [1]: 2.07 µM (active)

Cc1cc(O)c(C(C)(C)C)cc1C(C)(C)C
outcome [1]: inactive

CCCCCCCCCCCCCC[P+](CCCC)(CCCC)CCCC
AC50 [2]: 14.8 µM (active)
AC50 [3]: 18.5 µM (active)
AC50 [4]: 17.5 µM (active)
AC50 [5]: 11.4 µM (active)
AC50 [6]: 5.19 µM (active)

CCCCCCCCn1sc(Cl)c(Cl)c1=O
outcome [6]: inactive

CC(C)CCCC(C)CCO (stereo not given)
outcome [7]: inactive

CC1=CC2C3C=CC(C3)C2C1C (stereo not given)
AC50 [7]: 30.4 µM (active)
